Values without a mark were called inactive. Inconclusive results are not listed. Activity calls are given as the source filed them. Calls follow the shape of the dose curve; as a rule, active = well fitted curve in the direction sought with a large enough effect; inconclusive = small, poorly fitted or top-dose-only effect, or another doubt; inactive = no such curve, though single readings can be large; an effect the other way counts as inactive or inconclusive.

Test [1] in a line: Viability counterscreen for antagonist of constitutive androstane receptor (CAR) against the NCATS DSHEA and TCM libraries (AID 1794837).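 Also: compound exposure lasted 24 h before viability reading; 0% is about no effect.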 Put shortly:
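HepG2-CYP2B6-hCAR cells (2,500/well) were allowed to attach for 5 h, then exposed to compounds with 48 uM CITCO for 24 h at 37C. Viability was read by CellTiter-Fluor fluorescence after 1 h.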
A general note: The purpose of a counterscreen is to sort out artefacts and off-target activity.

Test [2] can be described thus: Viability counterscreen for agonist of constitutive androstane receptor (CAR) against the NCATS DSHEA and TCM libraries (AID 1794838). Also: 0% is about no effect. Put shortly:
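HepG2-CYP2B6-hCAR cells (2,500/well) attached 5 h, then got compounds plus 0.75 uM PK11195 final. After 24 h at 37C, viability read by CellTiter-Fluor fluorescence (Ex/Em 405/540 nm).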

The target in test [3] is Nuclear receptor subfamily 1 group I member 3 (Homo sapiens) (UniProt Q14994). Kind of test: Primary qHTS for agonist of constitutive androstane receptor (CAR) against the NCATS DSHEA and TCM libraries (AID 1794839).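 Also: HepG2 cells expressing human CAR with a CYP2B6 reporter plus PK11195 antagonist; 0% is about no effect.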 Put shortly:
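HepG2-CYP2B6-hCAR cells (2,500/well) were attached for 5 h, then treated for 24 h at 37 °C with compounds plus 0.75 µM PK11195. Luciferase luminescence (ONE-Glo) was read, with CellTiter-Fluor viability (Ex/Em 405/540 nm).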
On the technique in general: qHTS replaces the single test concentration by a dilution series.

The nature of test [4]: HepG2 viability counterscreen (readout 2: ATP content) against the NCATS DSHEA and TCM libraries (AID 1794840).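 Also: HepG2 cells exposed to substances for about 24 h; 0% is about no effect.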 In outline:
(§1)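 HepG2 cells (1,000 cells/well) attached ~4 h, then treated ~24 h at 37C with substances. Protease activity read by GF-AFC (25 uM final, 30 min, Ex/Em 380/510 nm); ATP content then by CellTiter-Glo luminescence.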

The nature of test [5]: HepG2 viability counterscreen (readout 1: protease activity) against the NCATS DSHEA and TCM libraries (AID 1794841).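 Also: cells exposed to compounds for about 24 h before the protease read; 0% is about no effect.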 Put shortly: as §1
Test [6] concerns the target Cytochrome P450 2D6 (Homo sapiens) (UniProt P10635). Kind of test: qHTS for inhibitors of CYP2D6 against the NCATS DSHEA and TCM libraries (AID 1919972). Also: % is scaled to controls: 0 for no effect and ±100 for the full control effect. In outline:
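Luminescent P450-Glo read-out of CYP2D6 turnover of a luciferin substrate after NADPH-driven reaction of 30-45 min at room temperature. Compounds were first preincubated 15 min with enzyme at titrated concentrations; quinidine was the intraplate control.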

For test [7], the target named is Cytochrome P450 2C9 (Homo sapiens) (UniProt P11712). As to the kind of experiment: qHTS for inhibitors of CYP2C9 against the NCATS DSHEA and TCM libraries (AID 1919973). Also: potency is read from the fitted curve at half-maximal effect.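 As to activity change, negative = inhibition: luminogenic pro-luciferin CYP2C9 substrate turned into luciferin with NADPH regeneration; series mostly up to about 34 µM; % is scaled to controls: 0 for no effect and ±100 for the full control effect.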 In outline:
(§2)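 Read-out is luminescence after P450-Glo detection (30 min, RT). Before that: 15 min compound–enzyme preincubation, then 30-45 min reaction with 1x NADPH regeneration solution, substrate concentration isoform-specific.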

A short description of test [8]: KB-3-1 P-gp reporter qHTS against the NCATS DSHEA and TCM libraries (AID 1919975). Also: 0% is about no effect. In outline: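 Parental KB-3-1 human cervical adenocarcinoma cells (500 cells/well, DMEM + 10% FBS) were treated with substances for ~72 h at 37C; viability was read by CellTiter-Glo luminescence.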
Test [9] in a line: qHTS Counterscreen for compound interference against the NCATS DSHEA and TCM libraries (AID 1919978). Also: % of control where 0% means no effect. Conditions: firefly luciferase detection reagent interference, luminescence. In outline:
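D-luciferin (1 uM final) or 100 mM potassium phosphate buffer alone was preincubated 15 min at RT with compounds (19.5 nM to 39.8 uM final). Luciferin detection reagent was then added and luminescence read after 30 min at RT.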

Test [10] can be described thus: Dual reporter qHTS for agonist of Pregnane X Receptor (hPXR) against the NCATS DSHEA and TCM libraries: Fluorescence readout (AID 1920058). Also: 0% is about no effect. Put shortly:
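HepG2 hPXR-Luc, 2000 cells/well, 5 h attach; cpds ~24 h, 37 °C/5% CO2; CellTiter-Fluor 1 h; fluor. Ex/Em 405/540 nm = viability.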

For test [11], the target named is Nuclear receptor subfamily 1 group I member 2 (Homo sapiens) (UniProt O75469). As to the kind of experiment: Dual reporter qHTS for agonist of Pregnane X Receptor (hPXR) against the NCATS DSHEA and TCM libraries: Luminescence readout (AID 1920059). Also: 0% is about no effect. Put shortly: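 Luminescent PXR reporter read (ONE-Glo) after a CellTiter-Fluor viability read, following 24 h, 37C treatment of HepG2 cells stably carrying hPXR-Luc.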
Nuclear receptor subfamily 1 group I member 2 (Homo sapiens), sequence (O75469 whole entry, looked up): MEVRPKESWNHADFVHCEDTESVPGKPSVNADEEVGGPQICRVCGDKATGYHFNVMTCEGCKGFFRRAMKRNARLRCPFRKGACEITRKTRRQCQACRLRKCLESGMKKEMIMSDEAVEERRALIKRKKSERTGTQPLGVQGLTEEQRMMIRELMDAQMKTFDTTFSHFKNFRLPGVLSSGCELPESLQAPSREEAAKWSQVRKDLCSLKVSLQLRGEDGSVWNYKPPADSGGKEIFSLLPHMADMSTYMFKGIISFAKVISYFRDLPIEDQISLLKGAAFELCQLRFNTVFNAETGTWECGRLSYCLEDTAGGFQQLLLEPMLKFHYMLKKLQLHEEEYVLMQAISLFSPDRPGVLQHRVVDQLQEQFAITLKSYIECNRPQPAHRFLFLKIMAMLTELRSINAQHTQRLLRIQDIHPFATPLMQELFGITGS

Test [12] has the same target. As to the kind of experiment: Dual reporter qHTS for antagonist of Pregnane X Receptor (hPXR) against the NCATS DSHEA and TCM libraries: Luminescence Readout (AID 1920060).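 Also: HepG2 cells carrying hPXR luciferase reporter stimulated with rifampicin at 2 µM; 0% is about no effect.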 Put shortly:
(§3)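 In antagonist mode, 2 uM rifampicin was added to hPXR-Luc HepG2 cells alongside test substances, incubated 24 h at 37 C; luminescence gave reporter activity, and CellTiter-Fluor fluorescence (405/540 nm) gave viability.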

The nature of test [13]: Dual reporter qHTS for antagonist of Pregnane X Receptor (hPXR) against the NCATS DSHEA and TCM libraries: Fluorescence Readout (AID 1920061). Also: 0% is about no effect. Put shortly:
as §3

The target of test [14] is Cytochrome P450 1A2 (Homo sapiens) (UniProt P05177). Kind of test: qHTS for inhibitors of CYPIA2 against the NCATS DSHEA and TCM libraries (AID 1919976).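 Also: light from luciferin formed by CYP1A2 from a pro-luciferin substrate; series mostly up to about 37 µM; % is scaled to controls: 0 for no effect and ±100 for the full control effect.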 Put shortly: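 CYP1A2 + luciferin substrate, 100 mM KPO4-type buffer; cmpd 15 min RT; 1x NADPH regen, 30-45 min RT dark; detection reagent 30 min RT; luminescence. Minus-enzyme wells as background; furafylline intraplate control.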
Cytochrome P450 1A2 (Homo sapiens), sequence (P05177 whole entry, looked up): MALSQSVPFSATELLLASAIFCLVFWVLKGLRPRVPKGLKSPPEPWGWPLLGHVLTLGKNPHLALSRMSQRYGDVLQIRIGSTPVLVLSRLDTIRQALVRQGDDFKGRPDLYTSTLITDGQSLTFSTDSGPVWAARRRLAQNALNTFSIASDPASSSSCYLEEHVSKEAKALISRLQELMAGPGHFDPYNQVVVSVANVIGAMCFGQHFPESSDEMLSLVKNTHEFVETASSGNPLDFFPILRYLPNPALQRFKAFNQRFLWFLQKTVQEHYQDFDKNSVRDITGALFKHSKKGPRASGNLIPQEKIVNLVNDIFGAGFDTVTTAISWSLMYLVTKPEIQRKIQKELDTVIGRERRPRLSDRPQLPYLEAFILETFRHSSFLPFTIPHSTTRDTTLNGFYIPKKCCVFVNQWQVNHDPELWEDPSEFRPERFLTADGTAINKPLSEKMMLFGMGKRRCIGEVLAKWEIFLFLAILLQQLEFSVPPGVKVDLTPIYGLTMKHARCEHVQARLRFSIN

The target in test [15] is Cytochrome P450 3A4 (Homo sapiens) (UniProt P08684). As to the kind of experiment: qHTS for inhibitors of CYP3A4 against the NCATS DSHEA and TCM libraries (AID 1919971).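 Also: % is scaled to controls: 0 for no effect and ±100 for the full control effect; inhibition lowers luminescence from luciferin made by CYP3A4.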 In outline:
as §2

Nuclear receptor subfamily 1 group I member 3 (Homo sapiens), sequence (Q14994 whole entry, looked up): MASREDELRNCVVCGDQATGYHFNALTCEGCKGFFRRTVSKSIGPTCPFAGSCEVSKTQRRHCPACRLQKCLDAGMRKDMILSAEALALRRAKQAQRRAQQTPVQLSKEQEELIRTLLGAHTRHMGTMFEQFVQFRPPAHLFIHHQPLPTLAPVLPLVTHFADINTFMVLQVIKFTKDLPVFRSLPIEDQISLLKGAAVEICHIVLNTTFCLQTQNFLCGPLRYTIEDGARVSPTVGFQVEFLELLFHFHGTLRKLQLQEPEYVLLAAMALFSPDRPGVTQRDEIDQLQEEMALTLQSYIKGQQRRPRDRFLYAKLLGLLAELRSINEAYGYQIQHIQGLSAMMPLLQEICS
Cytochrome P450 2C9 (Homo sapiens), sequence (P11712 whole entry, looked up, canonical isoform): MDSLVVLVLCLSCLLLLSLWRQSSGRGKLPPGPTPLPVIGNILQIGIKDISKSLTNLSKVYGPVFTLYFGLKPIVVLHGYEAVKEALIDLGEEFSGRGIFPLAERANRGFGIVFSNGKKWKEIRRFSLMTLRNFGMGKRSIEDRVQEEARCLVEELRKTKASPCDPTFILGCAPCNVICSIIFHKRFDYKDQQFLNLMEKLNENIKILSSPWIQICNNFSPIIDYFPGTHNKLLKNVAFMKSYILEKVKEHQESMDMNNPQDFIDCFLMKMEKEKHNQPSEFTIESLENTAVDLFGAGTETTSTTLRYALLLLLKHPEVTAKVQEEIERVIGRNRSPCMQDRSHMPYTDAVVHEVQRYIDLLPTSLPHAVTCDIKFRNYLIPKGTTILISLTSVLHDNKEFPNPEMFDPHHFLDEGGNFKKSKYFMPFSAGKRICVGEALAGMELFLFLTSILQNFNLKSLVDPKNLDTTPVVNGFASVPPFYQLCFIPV
Cytochrome P450 2D6 (Homo sapiens), sequence (P10635 whole entry, looked up): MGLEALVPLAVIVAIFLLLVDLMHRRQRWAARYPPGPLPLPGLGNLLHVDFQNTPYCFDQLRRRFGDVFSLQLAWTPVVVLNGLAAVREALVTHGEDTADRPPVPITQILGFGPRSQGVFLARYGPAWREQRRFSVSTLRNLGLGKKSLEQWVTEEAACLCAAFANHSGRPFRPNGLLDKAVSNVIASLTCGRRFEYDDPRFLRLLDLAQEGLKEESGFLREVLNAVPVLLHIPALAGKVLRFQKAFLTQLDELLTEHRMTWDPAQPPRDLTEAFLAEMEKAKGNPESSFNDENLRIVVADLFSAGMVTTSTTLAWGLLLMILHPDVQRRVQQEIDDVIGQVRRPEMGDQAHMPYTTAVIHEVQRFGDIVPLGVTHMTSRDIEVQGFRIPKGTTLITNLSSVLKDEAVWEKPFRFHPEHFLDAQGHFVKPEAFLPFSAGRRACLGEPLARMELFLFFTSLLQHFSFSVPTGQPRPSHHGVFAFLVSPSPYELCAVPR
Cytochrome P450 3A4 (Homo sapiens), sequence (P08684 whole entry, looked up): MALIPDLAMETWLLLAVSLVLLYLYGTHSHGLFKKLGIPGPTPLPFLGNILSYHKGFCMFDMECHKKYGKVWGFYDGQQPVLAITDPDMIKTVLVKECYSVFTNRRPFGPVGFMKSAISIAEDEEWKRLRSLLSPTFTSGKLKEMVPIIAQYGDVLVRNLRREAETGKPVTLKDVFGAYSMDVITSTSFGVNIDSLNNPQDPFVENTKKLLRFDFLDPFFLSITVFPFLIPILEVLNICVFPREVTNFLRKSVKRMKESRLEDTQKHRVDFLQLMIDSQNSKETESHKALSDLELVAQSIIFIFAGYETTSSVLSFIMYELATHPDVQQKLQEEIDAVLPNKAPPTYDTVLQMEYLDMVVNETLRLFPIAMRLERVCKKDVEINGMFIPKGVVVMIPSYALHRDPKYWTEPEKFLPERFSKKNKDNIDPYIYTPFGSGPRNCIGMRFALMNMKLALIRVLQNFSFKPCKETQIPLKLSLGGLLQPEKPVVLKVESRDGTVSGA

As to `O=C(O)[C@H]1O[C@@H](Oc2c(-c3ccc(O)c(O)c3)oc3cc(O)cc(O)c3c2=O)[C@H](O)[C@@H](O)[C@@H]1O`, the compound was classed as inactive in test [1], in test [2], in test [4], in [5], in [8] and in test [10]. The outcome in test [12] and in test [13] was inactive. Also, the Potency entry in test [3], in test [6] and in [11] was “inactive” throughout. In [7], the Potency was 14.1 µM (active). Moreover, the max response in test [9] was 3.23%.
`C=C1C[C@]23CC[C@H]4[C@@](C)(CCC[C@@]4(C)C(=O)O)[C@@H]2CC[C@@]1(O[C@@H]1O[C@H](CO)[C@@H](O)[C@H](O)[C@H]1O[C@@H]1O[C@H](CO)[C@@H](O)[C@H](O)[C@H]1O)C3`: the compound was called inactive in test [1], in test [2], in [4], in test [5], in test [8] and in test [10]. In addition, the outcome in test [12] and in test [13] was inactive. Moreover, the Potency entry in test [3], in [6], in [7], in test [14] and in test [11] was “inactive” each time. In addition, the max response in test [9] is -1.97%.
Take `CC[C@H](CC[C@@H](C)[C@H]1CCC2C3CCC4C[C@@H](O)CC[C@]4(C)C3CC[C@@]21C)C(C)C` (some centres undefined): the compound was classed as inactive in [1], in test [2], in test [4], in test [5], in test [8] and in test [10]. For the same compound, the result in test [12] and in test [13] was inactive. The Potency entry in [3], in [15], in test [6], in [7], in test [14] and in [11] was “inactive” in each case. Also, the max response in [9] was -1.23%.
`CC(=O)O[C@H]1[C@H](O[C@H]2CC[C@]34C[C@]35CC[C@]3(C)[C@@H]([C@@]6(C)CC[C@@H](C(C)(C)O)O6)[C@@H](O)C[C@@]3(C)[C@@H]5C[C@H](O[C@@H]3O[C@H](CO)[C@@H](O)[C@H](O)[C@H]3O)[C@H]4C2(C)C)OC[C@@H](O)[C@@H]1O`: the result in [1], in test [2], in test [4], in [5], in [10] and in test [12] was inactive. In addition, the compound was called inactive in test [13]. The Potency result in test [3], in [6], in [7], in [14] and in test [11] was “inactive” throughout. Also, the max response in test [9] is -3.47%.
`CCCCCCCCCCCCCCCCCCCCCCCCCCCCCCO`: the viability change, negative = cytotoxic in test [1] was -4.15% [at 5 µM]. For the same compound, the activity change, negative = cytotoxicity in test [2] is 8.74% [at 5 µM]. Moreover, the activation is -23.2% [at 5 µM] in [3], 1.05% [at 5 µM] in test [10] and -7.37% [at 5 µM] in test [11]. Further, the activity change, negative = cytotoxic in test [4] is -1.11% [at 3.42 µM]. Also, the activity change, negative = inhibition in test [5] is 5.84% [at 3.42 µM]; in [6], -0.757% [at 4.27 µM]; in test [7], 4.8% [at 4.27 µM]; in test [8] it was -11% [at 3.26 µM]; in [14], 15.7% [at 4.62 µM]; in [12] it was -14.7% [at 5 µM]. Further, the activity change, negative = inhibition in [13] is 2.96% [at 5 µM]. Besides, in test [9], the max response was -2.33%.
Turning to `CCCCCCCCCCCCCCCCCCCCCC(=O)O`, the call in test [1], in [2], in test [4], in test [5], in test [8] and in [10] was inactive. In addition, the compound was classed as inactive in test [12] and in test [13]. The Potency result in [3], in [15], in test [6], in test [7], in test [14] and in test [11] was “inactive” each time. Moreover, in test [9], the max response was 3.78%.

The values are drawn from PubChem BioAssay (NCATS).
